Consider 15 compounds from PubChem BioAssay (NCATS).

Each structure is given as a SMILES string. A number with no mark means an inactive call. Inconclusive results are not listed. The source made the active and inactive calls. Unless noted, calls follow the shape of the dose curve; as a rule, active = well fitted curve in the direction sought with a large enough effect; inconclusive = small, poorly fitted or top-dose-only effect, or another doubt; inactive = no such curve, though single readings can be large; an effect the other way counts as inactive or inconclusive.

A short description of experiment [1]: qHTS for inhibitors of adenylyl cyclases using a fission yeast platform: a pilot screen against the NCATS LOPAC library (AID 1347410).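 Also: plate controls were DMSO vehicle for no effect and DPI positive control for full effect.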 In short, it runs like this:
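GFP from fbp1-GFP reporter, read by Acumen laser cytometry, indicates AC inhibition in fission yeast expressing AC9, GNAS and PDE4D2. Cells grown 18 h in the dark at 30C with compounds, final up to 57 uM.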
(In general: Quantitative high-throughput screening tests each substance at several concentrations.)

Experiment [2] addresses Protein phosphatase 1D (Homo sapiens) (UniProt O15297). Kind of experiment: RapidFire Mass Spectrometry qHTS Assay for Modulators of WT P53-Induced Phosphatase 1 (WIP1) (AID 1347424).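 Also: series mostly up to about 63 µM; plate controls were DMSO wells for no effect and GSK830371 inhibitor control at 10 µM for full effect.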 In short, it runs like this:
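RapidFire MS readout of dephosphorylated VEPPL-S-QETFS product, with 1 uM isotope-labelled peptide standard. Reaction: 10 nM WIP1, 2 uM phosphopeptide substrate, 5 min, room temperature, after 1 h compound preincubation; stopped with 0.5% formic acid.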

The target is the same in experiment [3]. Kind of experiment: Rhodamine-PBP qHTS Assay for Modulators of WT P53-Induced Phosphatase 1 (WIP1) (AID 1347425). Also: % of control where 0% means no effect. In short, it runs like this: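 The read-out is the change in Rhodamine-PBP fluorescence (f1 - f0, ex 525/em 598 nm) as Pi is released, read each minute for 11 min. Final reaction: 5 nM WIP1, 10 uM phosphopeptide VEPPL-pS-QETFS, 10 uM Rh-PBP, 50 mM Tris-HCl pH 7.5, 30 mM MgCl2. Compound was preincubated with enzyme for 1 hour at room temperature.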

The nature of experiment [4]: Validation qHTS assay for inhibitors of Activation Induced Cytidine Deaminase (AID): UDG Counterscreen signal (AID 1347427). Also: 0% is about no effect. In short, it runs like this:
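Fluorescence at 560 nm excitation, 665 nm emission reports UDG signal after 250 mM NaOH (2x) addition and 30 min. Enzymes (AID 1 uM, UDG 2 U/mL, at 4/3x) preincubated 10 min with compound, then 4 h with 4x 250 nM DJC20/DJC23 substrate at room temperature.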

Experiment [5] deals with Single-stranded DNA cytosine deaminase (Homo sapiens) (UniProt Q9GZX7). Kind of experiment: Validation qHTS assay for inhibitors of Activation Induced Cytidine Deaminase (AID): AID signal (AID 1347429). Also: % is scaled to controls: 0 for no effect and ±100 for the full control effect. In short, it runs like this:
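AID+UDG coupled FRET deamination; cpds up to 114 uM final; DJC20/DJC23 substrate, 4 hr RT; NaOH stop, 30 min RT; read Ex 540/Em 590.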

Experiment [6] can be described thus: Primary qHTS for inhibitors of SARS-S pseudo-typed particle cell entry (AID 1479145; calls by dose curve; also: nearly all actives have a fitted effect of over 45% in size).
Experiment [7] can be described thus: Primary qHTS for Huh7 cytotoxicity: counterscreen for inhibitors of MERS-S pseudotyped particle cell entry (AID 1479147; calls by dose curve; also: potency is read from the fitted curve at half-maximal effect).
A short description of experiment [8]: Primary qHTS for inhibitors of MERS-S pseudo-typed particle cell entry (AID 1479149; calls by dose curve; also: nearly all actives have a fitted effect of over 60% in size).
Experiment [9] is described as follows: Primary qHTS for Vero E6 cytotoxicity: counterscreen for inhibitors of SARS-S pseudo-typed particle cell entry (AID 1479150; calls by dose curve).
Experiment [10] can be described thus: Primary qHTS for inhibitors of La Crosse Virus (LACV) - induced cell death in SH-SY5Y cells (AID 1508616).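 Also: top concentration of the series differs between compounds; 0% = infected DMSO wells and 100% = uninfected DMSO wells; higher means more rescue of cells from virus-induced death.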 In short, it runs like this:
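Cytopathicity rescue screen: compounds pinned onto SH-SY5Y cells, which are then infected with LACV (MOI 0.01) and held 6 days at 37C. Percent activity is scaled between infected DMSO control and uninfected DMSO control.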

Experiment [11] concerns the target Calcium and integrin-binding protein 1 (Homo sapiens) (UniProt Q99828). The experiment is described as follows: Validation qHTS for Identification of Calcium Integrin Binding protein 1 (CIB1) Competitor (AID 1508618). Also: potency is read from the fitted curve at half-maximal effect. In short, it runs like this:
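CIB1-GST (1 uM final) incubated 15 min at room temperature with compounds (up to 114 uM), then FITC-labelled alphaIIb peptide (100 nM) added. FP read (Ex 480/Em 540) after 15 min, pH 7.4 buffer containing 5 mM CaCl2.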

Experiment [12] shares this target. The experiment is described as follows: Primary qHTS for Identification of Calcium Integrin Binding Protein 1 (CIB1) Competitor (AID 1508620). Also: top concentration of the series differs between compounds; % is scaled to controls: 0 for no effect and ±100 for the full control effect. In short, it runs like this: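 Fluorescence polarization competition: GST-tagged CIB1 (1 uM final) preincubated with compound 15 min at room temperature, then FITC-labelled alphaIIb peptide (100 nM final) added. After 15 min at room temperature, polarization read at Ex 480/Em 540.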

Experiment [13] is described as follows: Primary qHTS for small molecule stabilizers of the endoplasmic reticulum resident proteome: Secreted ER Calcium Modulated Protein (SERCaMP) assay (AID 1508630). Also: % is scaled to controls: 0 for no effect and ±100 for the full control effect. In short, it runs like this: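 The SH-SY5Y reporter protocol was run at 3 concentrations up to 38.3 uM (primary) or 11 concentrations (follow-up): 16 h compound, 100 nM thapsigargin for 4 h, then extracellular luciferase luminescence.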

Experiment [14] concerns the target Calcium and integrin-binding protein 1 (Homo sapiens) (UniProt Q99828). The experiment is described as follows: Confirmatory qHTS for Identification of Calcium Integrin Binding Protein 1 (CIB1) Competitor (AID 1508617). Also: % is scaled to controls: 0 for no effect and ±100 for the full control effect; nearly all actives have a fitted effect of over 65% in size. In short, it runs like this: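 Compounds at up to 114 uM final met 1 uM GST-tagged CIB1 for 15 min at room temperature (HEPES pH 7.4, 5 mM CaCl2). FITC-labelled alphaIIb peptide, 100 nM, added; polarization read after 15 min more.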

Experiment [15] can be described thus: qHTS to identify inhibitors of the type 1 interferon - major histocompatibility complex class I in skeletal muscle: primary screen against the NCATS Mechanism Interrogation Plate v5.0 (MIPE) Libary (AID 1347411). Also: nearly all actives have a fitted effect of over 65% in size. Also: potency is read from the fitted curve at half-maximal effect. In short, it runs like this:
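HLA-B HiBit myoblasts, dexamethasone-free medium + 4 ng/ml IFN-b, 24 h compound, 11-pt 1:3 from 46 uM final. Readout: Nano-Glo HiBiT lytic luminescence after 10 min lysis, RT.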

Experiment [16] can be described thus: Counterscreen qHTS for small molecule stabilizers of the endoplasmic reticulum resident proteome: GLuc-NoTag assay (AID 1508627).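 Also: SH-SY5Y cells given compound then 100 nM thapsigargin to empty ER calcium; series mostly up to about 76 µM; 0% = thapsigargin alone and -100% = DMSO vehicle control.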 In short, it runs like this:
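Counterscreen line: SH-SY5Y-GLuc-NoTag. Seed, 5 h; compound, 19 h; thapsigargin 100 nM, 4 h; 37C/5% CO2. Readout: secreted GLuc luminescence, coelenterazine 0.07x final, no lysis.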

The nature of experiment [17]: Confirmatory qHTS for small molecule stabilizers of the endoplasmic reticulum resident proteome: Secreted ER Calcium Modulated Protein (SERCaMP) assay (AID 1508628). Also: series mostly up to about 76 µM; % is scaled to controls: 0 for no effect and ±100 for the full control effect; nearly all actives have a fitted effect of over 40% in size. In short, it runs like this: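 GLuc-SERCaMP-expressing SH-SY5Y cells, pretreated 16 h with compound, are challenged with thapsigargin to empty ER calcium stores; after 4 h, coelenterazine is added directly to the medium and luminescence is imaged.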

A short description of experiment [18]: Cell Viability qHTS for small molecule stabilizers of the endoplasmic reticulum resident proteome (AID 1508629).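 Also: human SH-SY5Y neuroblastoma cells carrying the GLuc-SERCaMP reporter; compound exposure about 46 h in total before the viability read; % is scaled to controls: 0 for no effect and ±100 for the full control effect.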 The note with it: cell viability counter-screen, 100 nM thapsigargin for final 4 h.

Chain of Calcium and integrin-binding protein 1 (Homo sapiens) (Q99828 whole entry, looked up): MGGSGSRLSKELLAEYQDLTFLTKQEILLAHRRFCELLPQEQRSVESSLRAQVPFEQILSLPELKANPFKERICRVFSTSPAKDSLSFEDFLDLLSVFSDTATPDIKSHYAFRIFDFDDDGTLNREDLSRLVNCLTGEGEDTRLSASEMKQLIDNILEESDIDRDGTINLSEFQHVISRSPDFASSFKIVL
Chain of Protein phosphatase 1D (Homo sapiens) (O15297 whole entry, looked up): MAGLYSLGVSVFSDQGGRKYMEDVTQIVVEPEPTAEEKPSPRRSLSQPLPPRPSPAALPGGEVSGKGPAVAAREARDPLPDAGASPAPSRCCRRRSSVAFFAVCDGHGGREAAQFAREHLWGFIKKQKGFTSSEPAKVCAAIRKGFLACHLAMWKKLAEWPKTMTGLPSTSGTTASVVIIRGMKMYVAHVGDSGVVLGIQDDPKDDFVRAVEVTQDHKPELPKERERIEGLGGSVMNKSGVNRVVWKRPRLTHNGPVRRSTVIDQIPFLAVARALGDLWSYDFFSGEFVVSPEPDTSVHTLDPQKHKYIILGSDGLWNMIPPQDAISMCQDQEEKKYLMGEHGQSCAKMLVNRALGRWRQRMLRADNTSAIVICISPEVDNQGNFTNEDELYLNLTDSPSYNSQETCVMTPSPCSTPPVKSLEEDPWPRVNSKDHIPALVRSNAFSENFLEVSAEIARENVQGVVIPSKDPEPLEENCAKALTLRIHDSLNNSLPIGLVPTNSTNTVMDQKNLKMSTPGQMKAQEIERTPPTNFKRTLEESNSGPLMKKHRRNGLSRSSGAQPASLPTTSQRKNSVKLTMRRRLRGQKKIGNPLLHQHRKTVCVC
Chain of Single-stranded DNA cytosine deaminase (Homo sapiens) (Q9GZX7 whole entry, looked up): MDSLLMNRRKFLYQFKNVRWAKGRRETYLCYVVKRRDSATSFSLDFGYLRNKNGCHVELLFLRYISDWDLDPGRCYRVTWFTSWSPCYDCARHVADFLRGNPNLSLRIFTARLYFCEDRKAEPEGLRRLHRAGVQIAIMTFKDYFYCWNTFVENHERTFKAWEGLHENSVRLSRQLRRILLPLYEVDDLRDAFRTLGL

On to `Nc1ccncc1`, for which the call in [1], in experiment [3], in [4], in [5] and in experiment [13] was inactive. Moreover, the Potency entry in [2], in experiment [6], in experiment [7], in experiment [8], in experiment [9] and in experiment [10] was “inactive” throughout. For the same compound, the Potency result in experiment [11] and in experiment [12] was “inactive” each time.
For the compound `CC(=O)[C@H]1CC[C@H]2[C@@H]3CC[C@H]4C[C@](C)(O)CC[C@]4(C)[C@H]3CC[C@]12C`, the outcome in [1], in experiment [3], in experiment [4], in experiment [5] and in experiment [13] was inactive. Further, the Potency entry in [10], in experiment [11] and in experiment [12] was “inactive” each time.
Turning to `CN1C[C@H](CNC(=O)OCc2ccccc2)C[C@@H]2c3cccc4c3c(cn4C)C[C@H]21`, the compound was classed as inactive in experiment [1], in experiment [3], in experiment [4], in [5] and in [14]. The Potency result in experiment [10] is “inactive”. The Potency in experiment [11] is 44.7 µM (active).
Turning to `C[C@@H]1O[C@@H](O[C@H]2C[C@@H](O)[C@]3(CO)[C@H]4[C@H](O)C[C@]5(C)[C@@H](C6=CC(=O)OC6)CC[C@]5(O)[C@@H]4CC[C@]3(O)C2)[C@H](O)[C@H](O)[C@H]1O`, the result in [1], in experiment [3], in experiment [4], in experiment [5] and in [13] was inactive. Besides, the Potency in experiment [15] was 0.037 µM (active); in [7] it was 1.26 µM (active). For the same compound, the Potency entry in experiment [2], in experiment [6], in [8], in [11] and in experiment [12] was “inactive” throughout.
Regarding `Cn1c(CCCC(=O)O)nc2cc(N(CCCl)CCCl)ccc21`, the compound was classed as inactive in [1], in [3] and in experiment [13]. For the same compound, the Potency result in [15], in experiment [7], in experiment [9], in experiment [10], in experiment [11] and in experiment [12] was “inactive” throughout.
In the case of `CC[N+](CC)(CC)CC`, the Potency result in experiment [2], in experiment [10] and in [12] was “inactive” in each case. Further, the result in experiment [3] and in experiment [13] was inactive.
On to `CC(C)CC(N(C)C)C1(c2ccc(Cl)cc2)CCC1` (centres undefined), for which the Potency entry in experiment [2], in [10], in experiment [12], in experiment [16] and in experiment [17] was “inactive” each time. The compound was classed as inactive in [3] and in [13]. Also, in experiment [18], the max response is 6.57%.
As to `CN1C(=S)CN=C(c2ccccc2)c2cc(Cl)ccc21`, the Potency result in experiment [2], in experiment [10] and in experiment [12] was “inactive” throughout. Besides, the result in experiment [3] and in experiment [13] was inactive.
For the compound `C[C@]12C/C(=C/O)C(=O)C[C@@H]1CC[C@@H]1[C@@H]2CC[C@@]2(C)[C@H]1CC[C@]2(C)O`, the Potency entry in experiment [2], in experiment [10] and in [12] was “inactive” each time. In experiment [3], the call was inactive.
On to `FC(F)(F)c1cccc(C2=CCN(CCc3ccc4ccccc4c3)CC2)c1`, for which the Potency entry in experiment [2], in experiment [6], in experiment [7], in experiment [8], in experiment [9] and in [10] was “inactive” each time. The Potency entry in experiment [12] is “inactive”. The result in experiment [3] and in [13] was inactive.
For `OCCOc1ccccc1`, the Potency entry in experiment [2], in [6], in [7], in experiment [8], in [9] and in experiment [10] was “inactive” each time. The Potency entry in experiment [12] was “inactive”. Also, in experiment [3], the call was inactive.
Regarding `C=CCN1CC[C@]23c4c5ccc(O)c4O[C@H]2C(=O)CC[C@@]3(O)[C@H]1C5`, the Potency entry in experiment [2], in experiment [6], in experiment [7], in experiment [8], in experiment [9] and in experiment [10] was “inactive” in each case. Further, in experiment [12], the Potency result is “inactive”. The call in experiment [3] and in [13] was inactive.
For `Cc1cc(SCc2sc(-c3ccc(C(F)(F)F)c(F)c3)nc2C)ccc1OCC(=O)O`, the Potency result in experiment [15] and in experiment [12] was “inactive” throughout. Further, in [13], the result was inactive.
As for `CCN(CC)CCN1C(=O)CN=C(c2ccccc2F)c2cc(Cl)ccc21`, the Potency entry in experiment [2], in [10] and in experiment [12] was “inactive” each time. In experiment [3], the compound was classed as inactive.
Regarding `C[C@H]1O[C@@H](O[C@H]2[C@@H](O)C[C@H](O[C@H]3[C@@H](O)C[C@H](O[C@H]4CC[C@@]5(C)[C@H](CC[C@@H]6[C@@H]5CC[C@]5(C)[C@@H](C7=CC(=O)OC7)CC[C@]65O)C4)O[C@@H]3C)O[C@@H]2C)C[C@H](O)[C@@H]1O`, the Potency result in [2], in [6] and in experiment [8] was “inactive” in each case. The result in [3] and in experiment [13] was inactive.
